# Data as given in the supplement of paper PMC8728848.
# This is one part of a sample in which the strongest signals are shown more often than they occur.
# B1: Clone730PsrP (Streptococcus pneumoniae) (protein)
# chain: MDHHHHHHHHHHASENLYFQGAMVVGSQTAAATEATAKKVEEDRKKPASDYVASVTNVNLQSYAKRRKRSVDSIEQLLASIKNAAVFSGNTIVNGAPAINASLNIAKSETKVYTGEGVDSVYRVPIYYKLKVTNDGSKLTFTYTVTYVNPKTNDLGNISSMRPGYSIYNSGTSTQTMLTLGSDLGKPSGVKNYITDKNGRQVLSYNTSTMTTQGSGYTWGNGAQMNGFFAKKGYGLTSSWTVPITGTDTSFTFTPYAARTDRIGINYFNGGGKVVESSTT
# How the values were obtained:
# Assay in all cases: glycan array binding signal (z-score within array); higher = stronger binding
# Settings in all cases: glycan notation: IUPAC condensed, linker removed
# Fuc(a1-2)Gal = molecular target: Fuc(a1-2)Gal
# Method in brief: (§1)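 Glycan array data came from 3228 arrays in the Consortium for Functional Glycomics database, and only arrays with an available protein sequence were kept. Glycan names were put into IUPAC-condensed notation, and columns mapping to the same glycan were averaged. The binding signal is a within-array Z-score, averaged across arrays of one protein sequence run at different concentrations or buffers and across linkers. A negative Z-score can be read as non-binding.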
# [1] = molecular target: Fuc(a1-2)Gal(b1-3)GlcNAc(b1-3)[Fuc(a1-2)Gal(b1-3)GlcNAc(b1-6)]GalNAc
# Method in brief: as §1
# [2] = molecular target: Fuc(a1-2)Gal(b1-3)[Fuc(a1-4)]GlcNAc(b1-2)Man(a1-3)[Fuc(a1-2)Gal(b1-3)[Fuc(a1-4)]GlcNAc(b1-2)Man(a1-6)]Man(b1-4)GlcNAc(b1-4)[Fuc(a1-6)]GlcNAc(b1-4)[Fuc(a1-6)]GlcNAc
# Method in brief: as §1
# [3] = molecular target: Fuc(a1-2)Gal(b1-4)GlcNAc(b1-2)Man(a1-3)[Fuc(a1-2)Gal(b1-4)GlcNAc(b1-2)Man(a1-6)]Man(b1-4)GlcNAc(b1-4)GlcNAc
# Method in brief: as §1
# [4] = molecular target: Fuc(a1-2)Gal(b1-4)GlcNAc(b1-6)GalNAc
# Method in brief: as §1
# Fuc(a1-2)Gal6S(b1-4)Glc = molecular target: Fuc(a1-2)Gal6S(b1-4)Glc
# Method in brief: as §1
# [5] = molecular target: Fuc(a1-2)[Gal(a1-3)]Gal(b1-4)[Fuc(a1-3)]GlcNAc(b1-3)GalNAc
# Method in brief: as §1
# [6] = molecular target: Fuc(a1-2)[GalNAc(a1-3)]Gal(b1-4)GlcNAc(b1-2)Man(a1-3)[Fuc(a1-2)[GalNAc(a1-3)]Gal(b1-4)GlcNAc(b1-2)Man(a1-6)]Man(b1-4)GlcNAc(b1-4)[Fuc(a1-6)]GlcNAc
# Method in brief: as §1
# [7] = molecular target: Fuc(a1-2)[GalNAc(a1-3)]Gal(b1-4)[Fuc(a1-3)]GlcNAc(b1-3)GalNAc
# Method in brief: as §1
# [8] = molecular target: Fuc(a1-3)[GalNAc(b1-4)]GlcNAc
# Method in brief: as §1
# [9] = molecular target: Fuc(a1-3)[GalNAc(b1-4)]GlcNAc6S
# Method in brief: as §1
# Gal(a1-2)Gal = molecular target: Gal(a1-2)Gal
# Method in brief: as §1
# [10] = molecular target: Gal(a1-3)Gal(b1-4)GlcNAc(b1-6)GalNAc
# Method in brief: as §1
# [11] = molecular target: Gal(b1-3)GalNAc(b1-4)[Neu5Ac(a2-3)]Gal(b1-4)Glc
# Method in brief: as §1
# [12] = molecular target: Gal(b1-3)GlcNAc(b1-2)[Gal(b1-3)GlcNAc(b1-6)]Man(a1-6)[Gal(b1-3)GlcNAc(b1-2)Man(a1-3)]Man(b1-4)GlcNAc(b1-4)GlcNAc
# Method in brief: as §1
# [13] = molecular target: Gal(b1-3)GlcNAc(b1-3)Gal(b1-4)GlcNAc(b1-2)Man(a1-3)[Gal(b1-3)GlcNAc(b1-3)Gal(b1-4)GlcNAc(b1-2)Man(a1-6)]Man(b1-4)GlcNAc(b1-4)GlcNAc
# Method in brief: as §1
# [14] = molecular target: Gal(b1-3)GlcNAc(b1-3)Gal(b1-4)[Fuc(a1-3)]GlcNAc(b1-6)[Gal(b1-3)GlcNAc(b1-3)]Gal(b1-4)Glc
# Method in brief: as §1
# [15] = molecular target: Gal(b1-3)GlcNAc(b1-6)GalNAc
# Method in brief: as §1
# [16] = molecular target: Gal(b1-3)[Neu5Ac(a2-6)]GalNAc
# Method in brief: as §1
# [17] = molecular target: Gal(b1-4)GalNAc(a1-3)[Fuc(a1-2)]Gal(b1-4)GlcNAc
# Method in brief: as §1
# [18] = molecular target: Gal(b1-4)GlcNAc(b1-2)Man(a1-3)[Gal(b1-4)GlcNAc(b1-2)Man(a1-6)][GlcNAc(b1-4)]Man(b1-4)GlcNAc(b1-4)[Fuc(a1-6)]GlcNAc
# Method in brief: as §1
# [19] = molecular target: Gal(b1-4)GlcNAc(b1-2)[Gal(b1-4)GlcNAc(b1-4)]Man(a1-3)[Gal(b1-4)GlcNAc(b1-2)Man(a1-6)]Man(b1-4)GlcNAc(b1-4)GlcNAc
# Method in brief: as §1
# Gal3S(b1-4)GlcNAc = molecular target: Gal3S(b1-4)GlcNAc
# Method in brief: as §1
# [20] = molecular target: Gal3S(b1-4)[Fuc(a1-3)]GlcNAc
# Method in brief: as §1
# Gal3S6S(b1-4)GlcNAc6S = molecular target: Gal3S6S(b1-4)GlcNAc6S
# Method in brief: as §1
# Gal4S6S(b1-4)GlcNAc = molecular target: Gal4S6S(b1-4)GlcNAc
# Method in brief: as §1
# GalNAc(b1-4)Gal(b1-4)Glc = molecular target: GalNAc(b1-4)Gal(b1-4)Glc
# Method in brief: as §1
# GalNAc(b1-4)GlcNAc = molecular target: GalNAc(b1-4)GlcNAc
# Method in brief: as §1
# [21] = molecular target: Glc(a1-4)Glc(a1-4)Glc(a1-4)Glc
# Method in brief: as §1
# Glc(a1-6)Glc(a1-6)Glc = molecular target: Glc(a1-6)Glc(a1-6)Glc
# Method in brief: as §1
# [22] = molecular target: Glc(a1-6)Glc(a1-6)Glc(a1-6)Glc
# Method in brief: as §1
# [23] = molecular target: GlcNAc(b1-3)Gal(b1-4)GlcNAc(b1-3)Gal(b1-4)GlcNAc
# Method in brief: as §1
# [24] = molecular target: GlcNAc(b1-3)Gal(b1-4)GlcNAc(b1-3)Gal(b1-4)GlcNAc(b1-3)Gal(b1-4)GlcNAc(b1-2)Man(a1-3)[GlcNAc(b1-3)Gal(b1-4)GlcNAc(b1-3)Gal(b1-4)GlcNAc(b1-3)Gal(b1-4)GlcNAc(b1-2)Man(a1-6)]Man(b1-4)GlcNAc(b1-4)GlcNAc
# Method in brief: as §1
# [25] = molecular target: GlcNAc(b1-3)[GlcNAc(b1-4)][GlcNAc(b1-6)]GlcNAc
# Method in brief: as §1
# Man(a1-3)[Man(a1-6)]Man = molecular target: Man(a1-3)[Man(a1-6)]Man
# Method in brief: as §1
# [26] = molecular target: Man(a1-3)[Man(a1-6)]Man(a1-6)[Man(a1-3)]Man
# Method in brief: as §1
# [27] = molecular target: Man(a1-3)[Man(a1-6)]Man(b1-4)GlcNAc(b1-4)[Fuc(a1-6)]GlcNAc
# Method in brief: as §1
# Man(a1-6)Man = molecular target: Man(a1-6)Man
# Method in brief: as §1
# [28] = molecular target: Neu5Ac(a2-3)Gal(b1-3)GlcNAc(b1-2)Man(a1-3)[Neu5Ac(a2-3)Gal(b1-3)GlcNAc(b1-2)Man(a1-6)]Man(b1-4)GlcNAc(b1-4)GlcNAc
# Method in brief: as §1
# [29] = molecular target: Neu5Ac(a2-3)Gal(b1-4)GlcNAc(b1-2)Man
# Method in brief: as §1
# [30] = molecular target: Neu5Ac(a2-3)Gal(b1-4)GlcNAc(b1-2)Man(a1-3)[GlcNAc(b1-4)][Neu5Ac(a2-3)Gal(b1-4)GlcNAc(b1-2)Man(a1-6)]Man(b1-4)GlcNAc(b1-4)GlcNAc
# Method in brief: as §1
# [31] = molecular target: Neu5Ac(a2-3)Gal(b1-4)GlcNAc(b1-2)Man(a1-3)[Neu5Ac(a2-3)Gal(b1-4)GlcNAc(b1-2)Man(a1-6)]Man(b1-4)GlcNAc(b1-4)[Fuc(a1-6)]GlcNAc
# Method in brief: as §1
# [32] = molecular target: Neu5Ac(a2-3)Gal(b1-4)GlcNAc(b1-3)Gal
# Method in brief: as §1
# [33] = molecular target: Neu5Ac(a2-3)Gal(b1-4)GlcNAc(b1-3)Gal(b1-4)GlcNAc(b1-3)Gal(b1-4)GlcNAc(b1-2)Man(a1-3)[Neu5Ac(a2-3)Gal(b1-4)GlcNAc(b1-3)Gal(b1-4)GlcNAc(b1-3)Gal(b1-4)GlcNAc(b1-2)Man(a1-6)]GalNAc
# Method in brief: as §1
# [34] = molecular target: Neu5Ac(a2-3)Gal(b1-4)[Fuc(a1-3)]GlcNAc6S
# Method in brief: as §1
# [35] = molecular target: Neu5Ac(a2-3)[GalNAc(b1-4)]Gal(b1-4)Glc
# Method in brief: as §1
# [36] = molecular target: Neu5Ac(a2-6)Gal(b1-4)GlcNAc(b1-2)Man(a1-6)[GlcNAc(b1-2)Man(a1-3)]Man(b1-4)GlcNAc(b1-4)GlcNAc
# Method in brief: as §1
# [37] = molecular target: Neu5Ac(a2-6)Gal(b1-4)GlcNAc(b1-3)Gal(b1-4)GlcNAc(b1-3)Gal(b1-4)GlcNAc(b1-2)Man(a1-3)[Neu5Ac(a2-6)Gal(b1-4)GlcNAc(b1-3)Gal(b1-4)GlcNAc(b1-3)Gal(b1-4)GlcNAc(b1-2)Man(a1-6)]GalNAc
# Method in brief: as §1
# [38] = molecular target: Neu5Ac(a2-6)Gal(b1-4)GlcNAc(b1-3)Gal(b1-4)GlcNAc(b1-6)[Gal(b1-3)]GalNAc
# Method in brief: as §1
# [39] = molecular target: Neu5Ac(a2-6)Gal(b1-4)GlcNAc(b1-3)[Neu5Ac(a2-6)Gal(b1-4)GlcNAc(b1-6)]GalNAc
# Method in brief: as §1
# [40] = molecular target: Neu5Gc(a2-8)Neu5Gc(a2-3)Gal(b1-4)GlcNAc(b1-3)Gal(b1-4)GlcNAc
# Method in brief: as §1
# [41] = molecular target: Neu5Gc(a2-8)Neu5Gc(a2-6)Gal(b1-4)GlcNAc
# Method in brief: as §1
binder,measurement,setting,value
B1,glycan array binding signal (z-score),Fuc(a1-2)Gal,0.412
same,glycan array binding signal (z-score),[1],1.96
same,glycan array binding signal (z-score),[2],-0.364
same,glycan array binding signal (z-score),[3],-0.472
same,glycan array binding signal (z-score),[4],1.79
same,glycan array binding signal (z-score),Fuc(a1-2)Gal6S(b1-4)Glc,-0.11
same,glycan array binding signal (z-score),[5],-0.513
same,glycan array binding signal (z-score),[6],2.17
same,glycan array binding signal (z-score),[7],0.059
same,glycan array binding signal (z-score),[8],0.389
same,glycan array binding signal (z-score),[9],0.499
same,glycan array binding signal (z-score),Gal(a1-2)Gal,-0.461
same,glycan array binding signal (z-score),[10],-0.459
same,glycan array binding signal (z-score),[11],2.82
same,glycan array binding signal (z-score),[12],19.3
same,glycan array binding signal (z-score),[13],-0.281
same,glycan array binding signal (z-score),[14],-0.518
same,glycan array binding signal (z-score),[15],-0.605
same,glycan array binding signal (z-score),[16],-0.508
same,glycan array binding signal (z-score),[17],-0.441
same,glycan array binding signal (z-score),[18],-0.249
same,glycan array binding signal (z-score),[19],-0.616
same,glycan array binding signal (z-score),Gal3S(b1-4)GlcNAc,0.189
same,glycan array binding signal (z-score),[20],0.82
same,glycan array binding signal (z-score),Gal3S6S(b1-4)GlcNAc6S,-0.38
same,glycan array binding signal (z-score),Gal4S6S(b1-4)GlcNAc,-0.324
same,glycan array binding signal (z-score),GalNAc(b1-4)Gal(b1-4)Glc,1.39
same,glycan array binding signal (z-score),GalNAc(b1-4)GlcNAc,0.829
same,glycan array binding signal (z-score),[21],2.03
same,glycan array binding signal (z-score),Glc(a1-6)Glc(a1-6)Glc,-0.273
same,glycan array binding signal (z-score),[22],2.73
same,glycan array binding signal (z-score),[23],-0.488
same,glycan array binding signal (z-score),[24],-0.481
same,glycan array binding signal (z-score),[25],-0.013
same,glycan array binding signal (z-score),Man(a1-3)[Man(a1-6)]Man,0.888
same,glycan array binding signal (z-score),[26],2.14
same,glycan array binding signal (z-score),[27],-0.591
same,glycan array binding signal (z-score),Man(a1-6)Man,3.24
same,glycan array binding signal (z-score),[28],0.657
same,glycan array binding signal (z-score),[29],1.83
same,glycan array binding signal (z-score),[30],-0.507
same,glycan array binding signal (z-score),[31],-0.658
same,glycan array binding signal (z-score),[32],-0.586
same,glycan array binding signal (z-score),[33],1.38
same,glycan array binding signal (z-score),[34],1.98
same,glycan array binding signal (z-score),[35],-0.647
same,glycan array binding signal (z-score),[36],-0.372
same,glycan array binding signal (z-score),[37],0.355
same,glycan array binding signal (z-score),[38],-0.382
same,glycan array binding signal (z-score),[39],-0.567
same,glycan array binding signal (z-score),[40],-0.565
same,glycan array binding signal (z-score),[41],-0.41
